# High-throughput results: PubChem, National Center for Advancing Translational Sciences (NCATS)
# TRHR PAM = TRH receptor (human) allosteric enhancement | TRHR cells, fluo-8 calcium fluorescence, EC20 TRH enhancement | enhancement, % at 2 µM | actives 0.66% (n = 360,000) | AID 493056; in the data active = enhancement above about 30%; note: 0% is about no effect
#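 TRHR-expressing cells loaded with fluo-8 calcium dye were read kinetically (ex 480/em 530) during compound addition, then stimulated with an EC20 of TRH (10 nM final). Enhancement of the Gq-mediated intracellular calcium response was scored.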
# TRHR ag = agonists of human TRH receptor. P34981. TRHR cells, calcium flux fluo-8, FDSS agonist mode. activation, % at 2 µM. actives 0.18% (n = 360,000); note: 0% is about no effect
#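 Steps: seed TRHR cells overnight; add fluo-8 no-wash Ca dye, RT 30 min–1.5 h; record 10 s baseline; pin-transfer compounds; monitor fluorescence 1 cycle/s for the agonist window. Calcium increases flag candidate agonists.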
# D1 ag = human D1 receptor agonism | activation, % at 2 µM | AID 504660 | actives 1% (n = 360,000) | HEK293 T-REx D1 cells, calcium flux, agonist mode | P21728; note: 0% is about no effect
# Target sequence (P21728 whole entry, looked up): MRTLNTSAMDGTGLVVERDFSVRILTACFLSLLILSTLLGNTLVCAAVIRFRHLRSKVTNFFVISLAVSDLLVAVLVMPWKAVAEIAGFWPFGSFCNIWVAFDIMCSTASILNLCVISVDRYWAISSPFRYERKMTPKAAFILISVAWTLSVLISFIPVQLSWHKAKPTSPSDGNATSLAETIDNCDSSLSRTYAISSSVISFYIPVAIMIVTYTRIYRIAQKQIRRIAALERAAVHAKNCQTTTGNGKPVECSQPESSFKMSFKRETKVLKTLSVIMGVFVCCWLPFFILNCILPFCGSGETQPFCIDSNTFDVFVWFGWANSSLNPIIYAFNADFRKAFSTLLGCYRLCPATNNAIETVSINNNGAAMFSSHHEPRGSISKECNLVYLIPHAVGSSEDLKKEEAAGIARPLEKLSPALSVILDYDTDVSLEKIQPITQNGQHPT
#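 Inducible HEK293 T-REx D1 cells, force-coupled to calcium signalling, were plated at 4000 cells/well with tetracycline and held overnight at 30 C. After no-wash calcium dye loading, compound-evoked calcium rise over 180 s flagged agonists.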
# D1 antagonist = antagonists of human D1 dopamine receptor; actives 3.2% (n = 360,000); HEK293 TREx D1 cells, calcium flux, dopamine EC80; hits give low values; activity change, negative = inhibition, % at 10 µM; AID 504652; P21728; in the data active = activity change below about -30%; note: % is set by controls: 0 for no effect and ±100 for the full control effect
#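 Tetracycline-induced HEK293 Trex D1 cells, force-coupled to calcium, dye-loaded; compounds added and read 180 s, then EC80 dopamine added and calcium flux tracked kinetically another 180 s.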
# D1 potentiator = potentiators of human D1 dopamine receptor. actives 0.036% (n = 360,000). HEK293 TREx D1 cells, calcium flux, dopamine EC20 potentiation. potentiation, % at 10 µM. P21728; in the data active = potentiation above about 30%; note: 0% is about no effect
# * = called active by the depositor; · = no result shown. This is a sample that favours compounds with a hit; in the whole collection about 4.7% have one here. Cut-off read from the data, not from the text of the source, unless noted: active = activation above about 30%; inactive = the rest.
SMILES,TRHR PAM,TRHR ag,D1 ag,D1 antagonist,D1 potentiator
COc1ccc(F)c(CN(C)CC2CCCN(CCc3ccc(F)cc3)C2)c1 (stereo unspecified),0,0,3,-58*,-12
CCOC(=O)CSc1nc(C2CC2)cc(-c2ccc(Cl)cc2)c1C#N,-5,0,12,-87*,4
O=C(CN1C(=O)C2C3C=CC(C3)C2C1=O)Nc1ccc(C(=O)O)cc1 (stereo unspecified),-3,1,6,-30*,-3
CC(C)c1cc(=O)n2c(nc3ccccc32)[nH]1,-4,1,1,-2,2
CCCCCN(C(=O)CCC(=O)OCc1ccc(C(C)(C)C)cc1)c1c(N)n(CCCC)c(=O)[nH]c1=O,-7,0,2,-7,1
CCCNC(=O)c1ccc2c(=O)c(O)c(-c3cccc(Br)c3)[nH]c2c1,5,-1,6,-36*,-8
Cc1cc(C)c(NC(=O)Cn2c([N+](=O)[O-])cnc2C)c(C)c1,7,0,3,-46*,-7
Cc1cccc(NC(=O)c2oc3c(c2C)-c2[nH]ncc2CC3)c1C,4,0,6,-24,4
COc1cccc(-n2c(C)nc3c(cnn3-c3ccc(C)c(C)c3)c2=O)c1,0,0,8,-48*,2
CCn1cc(C(=O)O)c(=O)c2cc(S(=O)(=O)N(C)C)ccc21,-2,0,4,-37*,0
COc1ccc(OC)c(NC(=O)c2cc3c(s2)-c2ccccc2SC3)c1,-3,1,5,5,-2
Cc1cc(C)c(OCC(=O)OCC(=O)NCC2CCCCC2)c(C)c1,-1,-2,2,0,4
COc1ccc(S(=O)(=O)N2CCCCC2)cc1NC(=O)CCNC(=O)c1ccccc1Cl,-8,-1,1,-70*,-3
CCN(CC)CCNC(=O)C1CCN(c2nn3cc(-c4ccc(F)cc4)nc3s2)CC1,0,1,4,-13,-2
CC(=O)N1CCN(c2ccc([N+](=O)[O-])cc2)CC1,4,0,3,4,-4
CC(C)Nc1nc(Oc2ccc(Cl)cc2Cl)cc(C(F)(F)F)n1,4,-1,10,2,2
Cc1ccccc1-c1nc(CN2CCC(C(=O)NCCCN3CCCC(C)C3)CC2)c(C)o1 (stereo unspecified),0,0,1,-5,-8
COc1cccc(CNCCSc2nnnn2C)c1,-3,0,4,4,-2
OC(c1cc(C(F)(F)F)nc2c(C(F)(F)F)cccc12)C1CCCCN1 (stereo unspecified),6,0,160*,-10,34*
O=[N+]([O-])c1cccc(N/N=C/c2cccc3ccccc23)c1,-4,0,0,29,1
CC(CN1CCN(c2ccccc2)CC1)c1ccccc1 (stereo unspecified),1,-1,22,-59*,-15
CCOC(=O)c1cnc(-n2nc(C)cc2C)nc1Nc1ccc2c(c1)OCO2,33*,-1,6,-11,-10
Cn1c(=O)c2c(-c3ccccc3)n3c(c2n(C)c1=O)C(c1ccco1)Nc1ccccc1-3 (stereo unspecified),3,0,1,-31*,2
COc1cc(S(=O)(=O)n2c(C)nc3ccccc32)ccc1F,0,0,0,-9,-6
O=C(NCCN1CCN(c2cccc(Cl)c2)CC1)Nc1ccccc1C(F)(F)F,-3,-1,19,-43*,-4
SMILES,TRHR PAM,TRHR ag,D1 ag,D1 antagonist,D1 potentiator
C/C(=N\NC(=O)Nc1ccccc1)c1ccc2ccccc2c1,3,-1,3,5,-11
CN1C(=CC=C2C=C(I)C(=O)C(I)=C2)C(C)(C)c2ccccc21,3,9,19,-42*,-2
CN1CCN(c2ccc(C(F)(F)F)cc2NC(=O)c2ccco2)CC1,3,1,7,-9,-3
Cc1ccc2cccc(S(=O)(=O)Nc3c(C)n(C)n(-c4ccccc4)c3=O)c2n1,-7,0,4,-5,-1
COC(c1ccccc1)c1nnc(CCC(=O)N(C)CCCC2CCCC2)o1 (stereo unspecified),-11,-2,6,-32*,-3
Cc1cc2cc(CNC(=O)Cc3ccc([N+](=O)[O-])cc3)ccc2n1C,-1,0,3,-31*,-14
CC(C)(C)c1ccc(S(=O)(=O)NCCc2ccncc2)cc1,-3,-1,5,-95*,-6
